# Mtb betalactam: beta-lactam sensitization of Mtb H37Rv; inhibition, % at 25 µM; actives 0.27% (n = 330,000); M. tuberculosis H37Rv growth with meropenem, percent inhibition; call rule not given here;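 also: growth measured after seven days incubation then overnight dye step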
# GDH-TPI counter: GDH-TPI coupled enzyme inhibition counter-screen. GDH-TPI coupled enzyme counterscreen, NADH absorbance. inhibition, % at 4.8 µM. actives 1.2% (n = 360,000); in the data active = inhibition above about 30%
# Mtb FBA inh: Mtb fructose-bisphosphate aldolase inhibition; actives 2.3% (n = 360,000); P9WQA3; inhibition, % at 1 µM; purified M. tuberculosis FBA, fluorescence read-out; in the data active = inhibition above about 27%
# Target sequence (P9WQA3 whole entry, looked up): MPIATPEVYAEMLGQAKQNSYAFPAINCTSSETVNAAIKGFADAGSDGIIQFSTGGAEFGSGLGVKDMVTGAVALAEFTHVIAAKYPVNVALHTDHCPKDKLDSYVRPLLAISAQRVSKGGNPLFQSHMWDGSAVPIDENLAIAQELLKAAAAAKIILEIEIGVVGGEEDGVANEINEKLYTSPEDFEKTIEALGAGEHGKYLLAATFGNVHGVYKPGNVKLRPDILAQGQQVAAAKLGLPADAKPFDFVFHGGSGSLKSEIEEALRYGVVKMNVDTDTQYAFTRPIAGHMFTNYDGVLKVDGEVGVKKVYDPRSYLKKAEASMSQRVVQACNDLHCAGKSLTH
# UGM FP inh: blocks M. tuberculosis UGM enzyme; purified UGM, fluorescence polarization probe displacement; inhibition, % at 10 µM; actives 0.06% (n = 320,000); in the data active = inhibition above about 10%, passing the limit was not always enough; inconclusive = no clear call, values can overlap the other calls
# Rv3671c inh: inhibitors of M. tuberculosis serine protease Rv3671c | actives 0.048% (n = 320,000) | inhibition, % at 5.96 µM | AID 2606; in the data active = inhibition above about 38%;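 also: extracellular domain of Rv3671c used as enzyme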
# RecA splice inh: blocks M. tuberculosis RecA intein splicing | P9WHJ3 | cell-free RecA intein splicing, fluorescence | inhibition, % (no concentration beside the values) | actives 0.75% (n = 290,000) | AID 2221; in the data active = inhibition above about 30%; inconclusive = no clear call, values can overlap the other calls
# Hits are given with their value; – = inactive; ? = inconclusive; · = no result shown; + = active, no number. Shown are actives, neighbours in structure and some others; about 4% of the full set was active somewhere.
SMILES,Mtb betalactam,GDH-TPI counter,Mtb FBA inh,UGM FP inh,Rv3671c inh,RecA splice inh
Cc1cc(OC(C)C(=O)NC2CCN(Cc3ccccc3)CC2)c2c(C)cc(=O)oc2c1 (centres undefined),–,–,–,–,–,–
COc1ccc2cc3cc(C(=O)NCC4COc5ccccc5O4)oc3nc2c1 (centres undefined),–,–,152.1,–,–,–
COc1cc(/C=N/NC(N)=S)ccc1OCC(=O)N1CCOCC1,–,31.5,–,·,–,–
Cc1c(Cl)cccc1NC(=O)CC1NCCNC1=O (centres undefined),–,–,+,–,–,–
Cc1nn(-c2ccccc2)c2sc(-c3n[nH]c(=S)o3)cc12,–,42.2,+,–,–,–
COc1ccc(C(=O)c2sc(NC(C)C)nc2N)cc1OC,–,36.9,–,–,–,·
CCc1cc(=O)oc2c3c(cc(OCC(=O)NCc4ccccn4)c12)OC(C)(C)CC3,–,–,189,–,–,–
CN1Cc2c(N3CCOCC3)nc3sc(C(=O)c4ccccc4)c(N)c3c2CC1(C)C,–,–,–,–,–,–
CC(C)NC(=O)COC(=O)c1cccc(NS(=O)(=O)/C=C/c2ccccc2)c1,–,–,–,–,–,–
COC(CN(C(=O)CCl)C(C(=O)NC1CCCCC1)c1ccccc1C)OC (centres undefined),?,–,–,–,–,–
CC(C)(C)c1ccc(C(=O)NCCC(=O)NCc2cccs2)cc1,–,–,–,–,–,–
C=C(C)COc1ccc2c(C)c(CC(=O)N3C[C@H]4C[C@@H](C3)c3cccc(=O)n3C4)c(=O)oc2c1C,–,–,124,–,–,–
CCOC(=O)[C@@H]1[C@H]2COc3cc(OC)ccc3[C@H]2N2C(=O)N(c3cccc(Cl)c3)C(=O)[C@@]12C,–,–,–,–,–,–
Cc1c2ccncc2c(C)c2c1[nH]c1ccccc12,–,–,–,–,–,?
COc1cc(/C=C/C(=O)Nc2ccc3nc4n(c(=O)c3c2)CCCC4)cc(OC)c1OC,–,38.2,–,–,–,–
CCOC(=O)C1=C(CSc2nncn2C)NC(=O)NC1c1cc(OCC)ccc1OCC (centres undefined),–,–,–,–,–,·
Cc1cccc(C)c1NC(=O)COC(=O)c1c2c(nc3ccccc13)/C(=C\c1ccc3c(c1)OCO3)CCC2,–,–,–,19,–,·
CN(C(=O)COc1ccc([N+](=O)[O-])cc1)C1CCS(=O)(=O)C1 (centres undefined),–,–,–,–,–,–
COc1cccc(N=Nc2c(N)[nH]n3c(=O)cc(-c4ccccc4)nc23)c1,–,–,–,–,–,–
O=c1[nH]c(/C=C\c2ccc(O)cc2)nc(O)c1[N+](=O)[O-],–,41.3,–,–,–,–
CCCc1[nH]nc2c1C(c1ccc(O)c(OC)c1)C(C#N)=C(N)O2 (centres undefined),–,–,–,–,–,79
CCN(CC)c1ccc(/C=N/NC(=O)C(O)c2ccccc2)cc1 (centres undefined),–,–,–,–,–,–
Cc1ccc(CCNc2ccc3ccccc3c2)cn1,–,–,–,–,–,38
COc1ccc(C(=O)c2c(-c3ccc(OC)cc3)oc3ccc(-c4cc(OC)c(OC)c(OC)c4)cc23)cc1,–,37,–,–,–,–
Nc1ccc(-c2c3ccc(=O)cc-3oc3cc(O)ccc23)c(C(=O)O)c1,–,–,–,45.3,–,·
SMILES,Mtb betalactam,GDH-TPI counter,Mtb FBA inh,UGM FP inh,Rv3671c inh,RecA splice inh
O=C(NCCN1CCN(c2ccccc2)CC1)c1cccn2c(=O)c3cc(Cl)ccc3nc12,·,–,–,–,–,–
CC(C)=CC(O)C/C(C)=C/COc1ccc2ccc(=O)oc2c1 (centres undefined),–,–,83,–,–,–
CC(C)(C)c1ccc(/C=C2/SC(N3CCCC3)=NC2=O)cc1,–,37,–,–,–,–
CCOC(=O)[C@@H]1[C@H]2COc3ccc(Br)cc3[C@@H]2N2C(=O)N(c3cccc(F)c3)C(=O)[C@@]12C,–,–,–,–,–,–
COc1cccc(NC(=O)Nc2ccc3c(c2)nnn3C)c1,–,–,–,–,–,·
CCc1nnc(NC(=O)CSc2nnc(C3CC3)n2C)s1,–,–,–,–,–,–
CCOCCCn1c(=N)c(C(=O)NCc2ccc3c(c2)OCO3)cc2c(=O)n3ccccc3nc21,·,·,·,·,·,–
O=C1C(Cl)=C(NC(=O)c2ccccc2)C(=O)C(Cl)=C1NC(=O)c1ccccc1,–,34.0,–,–,–,–
CCNC(=O)/C(C#N)=C/c1c(N(Cc2ccccc2)Cc2ccccc2)nc2ccccn2c1=O,–,–,–,–,–,–
Cc1ccc(S(=O)(=O)/N=C2/NC(=O)/C(=C\c3ccccc3)S2)cc1,–,39.0,–,–,–,·
CCC(C)NC(=O)c1cnn2c1NC(c1ccc3c(c1)OCO3)CC2C(F)(F)F (centres undefined),–,–,–,–,–,–
CCc1nn(CC(=O)NCCCN2CCOCC2)c(=O)c2cc3cc(F)ccc3n12,–,–,–,–,–,–
COc1ccc(OC)c(S(=O)(=O)Nc2ccc(O)c3ccccc23)c1,–,–,–,–,–,·
CNC(=O)c1cc2c(s1)-c1ccccc1CC2,–,–,+,–,–,–
O=C1C2C3C=CC(C4CC34)C2C(=O)N1CCCCN1CCN(c2ccc(F)cc2)CC1 (centres undefined),–,–,–,–,–,–
C#CCOCCOCCOCCNc1nc(N2CCN(C(=O)C([C@@H](C)CC)n3cc(C(N)CO)nn3)CC2)nc(N2CCN(C(=O)[C@H](CCC(=O)O)n3cc(C(N)Cc4ccc(O)cc4)nn3)CC2)n1 (some centres undefined),·,·,·,·,·,–
Cc1c(N=Cc2nc3ccccc3n2C)c(=O)n(-c2ccccc2)n1C,–,43,–,–,–,–
Cc1nn(C(=O)c2cccnc2)c(C)c1Sc1ccc(Br)cc1,–,–,–,–,–,43.8
COCC(=O)Nc1ccc(-c2cn3cccnc3n2)cc1,–,–,+,–,–,–
O=C1N=C(N2CCCCC2)S/C1=C\c1ccc(Cl)cc1,–,–,–,–,–,–
O=C1N/C(=N\S(=O)(=O)Cc2ccccc2)S/C1=C/c1cccc([N+](=O)[O-])c1,–,49.4,–,–,–,–
O=C(CNC(=O)c1cccc(OC(F)F)c1)OCc1cc(=O)n2cc(Br)ccc2n1,–,31,–,·,–,–
COc1ccc(-c2cn3cccnc3n2)cc1NC(=O)C(C)Oc1ccccc1 (centres undefined),–,–,122,–,–,–
COc1ccc(-c2oc3ccc(-c4cc(OC)c(OC)c(OC)c4)cc3c2C(=O)c2ccc(OC)nc2)cc1,–,–,–,–,–,–
Cc1cc(N2CCN(C(=O)c3ccoc3)CC2)n2nc(-c3ccccc3)cc2n1,·,–,–,·,·,·
SMILES,Mtb betalactam,GDH-TPI counter,Mtb FBA inh,UGM FP inh,Rv3671c inh,RecA splice inh
Cc1ccccc1N=CC1=C(O)c2ccccc2C1=O,–,46,–,–,–,–
O=C(Nc1ccc(F)cc1)C(=O)c1c(O)[nH]c2ccc([N+](=O)[O-])cc12,–,38,–,–,–,–
Cc1ccc(-c2nc3ncccn3c2Nc2ccc3c(c2)OCCO3)cc1,–,–,–,–,–,–
CN(C)Cc1c(O)ccc2c(=O)c(-c3ccccc3Cl)c(C(F)(F)F)oc12,–,36,–,–,–,·
CCN(CC)CCCN(Cc1cc2cc3c(cc2[nH]c1=O)OCO3)C(=O)Nc1ccccc1OC,–,32,–,–,–,–
O=C(CNc1n[nH]c(=O)[nH]c1=O)N/N=C/c1ccccc1,–,·,·,–,–,–
Cc1ccc(N2CCCn3c2cc(C)c(C#N)c3=O)cc1C,–,39,–,–,–,–
Cc1ccc(S(=O)(=O)N2CCN(C3CC(=O)N(c4ccc(F)cc4)C3=O)CC2)cc1C (centres undefined),–,–,–,–,–,·

# Bioassay records from PubChem.
